According to PubChem BioAssay (Tox21):
“And” between values parts separate entries of the source, which are not always exact repeats. Identical values can stand only once. Values without a mark were called inactive. Records with an inconclusive call do not appear. Where a call stands in place of a potency, no number is given. The source made the active and inactive calls. Unless noted, the call rests on the fitted dose curve.

How the values were obtained:
[1] = Nuclear factor erythroid 2-related factor 2/antioxidant responsive element (Nrf2/ARE) small molecule agonists: luciferase reporter gene qHTS assay in human keratinocytes (AID 1919969); further: nearly all actives have a fitted effect of over 35% in size; further: potency means the concentration at half of the fitted maximal effect
[2] = target: Gonadotropin-releasing hormone receptor (Homo sapiens) (UniProt P30968); experiment: Human gonadotropin-releasing hormone receptor (GnRHR) small molecule agonists, calcium flux assay in GnRHR-HEK293 cells (AID 1920063); further: nearly all actives have a fitted effect of over 35% in size
Sequence of Gonadotropin-releasing hormone receptor (Homo sapiens) (P30968 whole entry, looked up): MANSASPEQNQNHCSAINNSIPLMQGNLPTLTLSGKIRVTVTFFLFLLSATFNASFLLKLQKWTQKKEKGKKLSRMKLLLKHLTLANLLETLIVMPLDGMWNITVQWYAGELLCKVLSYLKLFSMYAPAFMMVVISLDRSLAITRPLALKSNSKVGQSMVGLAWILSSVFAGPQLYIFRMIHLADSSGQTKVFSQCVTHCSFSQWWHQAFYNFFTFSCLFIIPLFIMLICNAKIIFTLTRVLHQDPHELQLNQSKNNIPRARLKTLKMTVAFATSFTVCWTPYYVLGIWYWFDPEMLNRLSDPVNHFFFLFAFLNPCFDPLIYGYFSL
Procedure, shortened: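 We seeded human GnRHR-expressing HEK293 cells for 18 hours, loaded them with calcium dye for an hour at 37 C, added test compounds, and recorded fluorescence intensity kinetically for three minutes.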

[3] = G protein-coupled receptor (GPCR) small molecule agonists, calcium flux assay: HEK293 wild type cell line counter screen (AID 1920065)
Procedure, shortened: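 Calcium-sensitive dye, loaded 1 h at 37 C into cells cultured 18 h, reports compound-evoked calcium release as fluorescence (Ex/Em 480/540), measured over 3 min. Agonist mode; 15-point titrations, triplicate.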

[4] = p53 small molecule agonists, cell-based qHTS assay with rat liver microsomes (AID 1963578)
Procedure, shortened: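 With rat liver microsomes and NADPH present (0.5 mg/mL final each), p53RE-bla cells are treated with compound for 16 h at 37 C. LiveBLAzer detection mixture is then applied for 2 h at room temperature in the dark.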

[5] = p53 small molecule agonists, cell-based qHTS assay with rat liver microsomes: qHTS cell viability counter screen (AID 1963580); further: nearly all actives have a fitted effect of over 45% in size
Procedure, shortened: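 HCT-116 p53RE-bla, 4,000 cells/well, 5 h pre-incubation; cpd + rat liver microsomes 0.5 mg/mL + NADPH 0.5 mg/mL (final); 16 h, 37 C; CellTiter-Glo, 30 min RT; luminescence.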

[6] = p53 small molecule agonists, cell-based qHTS assay: qHTS cell viability counter screen (AID 1963581); further: nearly all actives have a fitted effect of over 45% in size
Procedure, shortened: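 Following 5 h attachment, HCT-116 p53RE-bla cells took up compound for 16 h at 37 C; the reporter was read with B/G FRET substrate (2 h RT), and viability then via CellTiter-Glo ATP luminescence.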

[7] = p53 small molecule agonists, cell-based qHTS assay (AID 1963582; active means well fitted activation curve with a large enough effect in the signal ratio in the repeat runs, not every such curve was filed as active; the % refers to the signal ratio)
Procedure, shortened: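 In this cell-based concentration-response screen, a p53 response element drives beta-lactamase; cells received DMSO-borne compounds after 5 h culture and were incubated a further 16 h before FRET substrate development.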

[8] = target: 5-hydroxytryptamine receptor 2A (Homo sapiens) (UniProt P28223); experiment: 5-hydroxytryptamine receptor 2A (HTR2A) small molecule antagonists, cell-based qHTS assay (AID 1963586); further: nearly all actives have a fitted effect of over 45% in size; further: potency means the concentration at half of the fitted maximal effect
Sequence of 5-hydroxytryptamine receptor 2A (Homo sapiens) (P28223 whole entry, looked up): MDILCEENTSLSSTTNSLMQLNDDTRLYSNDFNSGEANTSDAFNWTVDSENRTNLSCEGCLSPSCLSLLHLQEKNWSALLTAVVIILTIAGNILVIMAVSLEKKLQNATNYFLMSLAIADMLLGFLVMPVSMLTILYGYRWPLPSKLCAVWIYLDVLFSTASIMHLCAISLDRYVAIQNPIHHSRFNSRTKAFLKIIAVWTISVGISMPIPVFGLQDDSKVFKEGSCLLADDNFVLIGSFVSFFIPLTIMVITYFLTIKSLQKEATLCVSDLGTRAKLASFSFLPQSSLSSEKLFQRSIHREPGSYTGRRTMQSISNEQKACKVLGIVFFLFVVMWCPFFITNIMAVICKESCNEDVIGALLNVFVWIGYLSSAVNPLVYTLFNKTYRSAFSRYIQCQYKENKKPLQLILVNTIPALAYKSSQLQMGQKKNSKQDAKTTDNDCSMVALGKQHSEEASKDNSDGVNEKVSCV
Procedure, shortened: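 Antagonist-mode intracellular calcium assay: DOI (4 nM) added after 5 min compound pre-incubation at room temperature to dye-loaded HTR2A-CHO cells. Fluorescence followed for 3 min, sampled every second.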

[9] = target: 5-hydroxytryptamine receptor 2A (Homo sapiens) (UniProt P28223); experiment: 5-hydroxytryptamine receptor 2A (HTR2A) small molecule agonists, cell-based qHTS assay (AID 1963587); further: nearly all actives have a fitted effect of over 30% in size; further: potency means the concentration at half of the fitted maximal effect
Procedure, shortened: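 Kinetic calcium-flux fluorescence (2 min, 1 sec intervals) after compound addition in agonist mode. HTR2A-CHO cells were cultured 18 h, then dye-loaded 1 h at 37 C.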

[10] = target: Muscarinic acetylcholine receptor M1 (Homo sapiens) (UniProt P11229); experiment: Cholinergic receptor muscarinic 1 (CHRM1) small molecule agonists, cell-based qHTS assay (AID 1963589); further: nearly all actives have a fitted effect of over 35% in size
Sequence of Muscarinic acetylcholine receptor M1 (Homo sapiens) (P11229 whole entry, looked up): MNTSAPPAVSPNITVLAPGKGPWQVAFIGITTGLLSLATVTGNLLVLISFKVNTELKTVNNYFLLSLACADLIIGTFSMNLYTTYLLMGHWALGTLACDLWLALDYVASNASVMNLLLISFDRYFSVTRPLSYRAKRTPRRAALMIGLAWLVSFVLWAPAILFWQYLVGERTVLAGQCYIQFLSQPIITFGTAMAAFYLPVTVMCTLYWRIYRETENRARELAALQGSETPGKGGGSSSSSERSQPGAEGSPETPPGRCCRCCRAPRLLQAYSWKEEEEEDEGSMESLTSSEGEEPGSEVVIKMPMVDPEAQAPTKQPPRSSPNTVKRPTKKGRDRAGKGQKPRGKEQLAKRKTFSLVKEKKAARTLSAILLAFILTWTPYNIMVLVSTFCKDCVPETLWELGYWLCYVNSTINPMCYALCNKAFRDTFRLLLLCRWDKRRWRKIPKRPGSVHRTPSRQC
Procedure, shortened: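 Measures agonist-induced intracellular calcium rise. Stable human CHRM1 CHO line, 1 h dye load at 37 C, compounds from DMSO, kinetic fluorescence read.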

[11] = cAMP Responsive Elements (CRE) small molecule agonists, cell-based qHTS assay (AID 1963590)
Procedure, shortened: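 A CRE-responsive beta-lactamase reporter in HEK 293T cells was used. Treatment ran 3 h at 37 C; detection used LiveBLAzer B/G FRET substrate for 2 h at room temperature.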

[12] = cAMP Responsive Elements (CRE) small molecule antagonists, cell-based qHTS assay (AID 1963591; active means well fitted inhibition curve with a large enough effect in the signal ratio in the repeat runs, not every such curve was filed as active; the % refers to the signal ratio)
Procedure, shortened: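 HEK293T cells carrying a CRE-driven beta-lactamase reporter receive compound and NKH477 (0.25 uM final) for 3 h. Fluorescence from LiveBLAzer B/G FRET substrate is read after 2 h at room temperature.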

[13] = target: Beta-2 adrenergic receptor (Homo sapiens) (UniProt P07550); experiment: Adrenergic beta2 receptor (ADRB2) small molecule antagonists, cell-based qHTS assay (AID 1963592); further: nearly all actives have a fitted effect of over 50% in size; further: potency means the concentration at half of the fitted maximal effect
Sequence of Beta-2 adrenergic receptor (Homo sapiens) (P07550 whole entry, looked up): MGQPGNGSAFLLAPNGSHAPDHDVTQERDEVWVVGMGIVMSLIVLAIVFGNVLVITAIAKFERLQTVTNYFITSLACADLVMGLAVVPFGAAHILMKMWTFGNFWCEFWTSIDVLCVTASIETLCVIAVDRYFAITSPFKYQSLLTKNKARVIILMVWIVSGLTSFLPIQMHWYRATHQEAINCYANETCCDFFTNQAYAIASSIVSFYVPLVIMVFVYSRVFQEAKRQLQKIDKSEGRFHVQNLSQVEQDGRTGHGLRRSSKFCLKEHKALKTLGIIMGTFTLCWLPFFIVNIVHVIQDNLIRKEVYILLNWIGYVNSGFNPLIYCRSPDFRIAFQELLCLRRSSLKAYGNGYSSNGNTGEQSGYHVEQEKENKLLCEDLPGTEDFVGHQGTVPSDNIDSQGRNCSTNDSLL
Procedure, shortened: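 Cells (CHO, stable ADRB2 overexpression) incubated 18-20hr at 37C; compounds added from DMSO; agonist mix (1nM isoproterenol, 100uM IBMX, 25uM Ro-20-1724) added; 0.5hr RT; d2-cAMP and anti-cAMP-cryptate added; 1hr RT; 665/615 nm read.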

[14] = target: D(2) dopamine receptor (Homo sapiens) (UniProt P14416); experiment: Dopamine D2 receptor (DRD2) small molecule agonists, cell-based qHTS assay (AID 1963594); further: nearly all actives have a fitted effect of over 35% in size
Sequence of D(2) dopamine receptor (Homo sapiens) (P14416 whole entry, looked up): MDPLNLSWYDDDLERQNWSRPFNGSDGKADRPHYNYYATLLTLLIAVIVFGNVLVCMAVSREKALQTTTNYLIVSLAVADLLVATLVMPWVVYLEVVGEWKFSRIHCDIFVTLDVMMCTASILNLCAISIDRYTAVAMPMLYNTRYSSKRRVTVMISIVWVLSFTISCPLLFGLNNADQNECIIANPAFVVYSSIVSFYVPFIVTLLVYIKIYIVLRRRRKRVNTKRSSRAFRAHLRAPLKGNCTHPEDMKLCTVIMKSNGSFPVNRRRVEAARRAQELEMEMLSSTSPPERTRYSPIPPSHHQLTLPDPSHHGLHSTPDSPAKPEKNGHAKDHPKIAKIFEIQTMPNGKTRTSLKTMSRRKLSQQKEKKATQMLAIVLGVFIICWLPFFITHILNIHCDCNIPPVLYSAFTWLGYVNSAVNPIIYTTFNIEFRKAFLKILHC
Procedure, shortened: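 cAMP accumulation in DRD2-HEK293 cells measured by HTRF after 1 h detection; compounds added 10 min before NKH477 (200nM […]) forskolin-analogue stimulation, 30 min at room temperature, with Ro20-1724 present at 0.1 mM final.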

[15] = p53 small molecule agonists, cell-based qHTS assay with human liver microsomes: qHTS cell viability counter screen (AID 1963579); further: nearly all actives have a fitted effect of over 45% in size
Procedure, shortened: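 In this multiplexed counter screen, the reporter plates were subsequently treated with CellTiter-Glo so that cell viability, reflected by luminescence, could be recorded for p53RE-bla cells dosed 16 h with compounds under microsomal activation (HLM and NADPH).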

[16] = target: Muscarinic acetylcholine receptor M1 (Homo sapiens) (UniProt P11229); experiment: Cholinergic receptor muscarinic 1 (CHRM1) small molecule antagonists, cell-based qHTS assay (AID 1963588); further: nearly all actives have a fitted effect of over 40% in size
Procedure, shortened: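 CHRM1-CHO calcium-flux assay, antagonist mode. Cells were seeded 18 h, dye-loaded 1 h at 37 C and given compound for 5 min at RT, then acetylcholine was added at 50nM. FDSS fluorescence was read 3 min; 15 concentrations, three runs.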

[17] = target: D(2) dopamine receptor (Homo sapiens) (UniProt P14416); experiment: Dopamine D2 receptor (DRD2) small molecule antagonists, cell-based qHTS assay (AID 1963595; active means well fitted inhibition curve with a large enough effect in the signal ratio in the repeat runs, with a control signal flat; the % refers to the signal ratio)
Procedure, shortened: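 In this cell-based antagonist screen, compounds act for 10 min at room temperature before a 30 min challenge with 12 nM quinpirole and 200 nM NKH477. cAMP is quantified by HTRF competition in DRD2-HEK293 cells containing 0.1 mM Ro20-1724.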

[18] = target: Beta-2 adrenergic receptor (Homo sapiens) (UniProt P07550); experiment: Adrenergic beta2 receptor (ADRB2) small molecule agonists, cell-based qHTS assay (AID 1963593);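 further: CHO cells stably overexpressing human ADRB2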
Procedure, shortened: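 CHO cells stably over-expressing ADRB2 were plated overnight at 37C, then dosed with compounds plus a stimulation mix containing 100uM IBMX and 25uM Ro-20-1724 for 0.5hr at room temperature. cAMP was measured by HTRF competition, 1hr.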

[19] = p53 small molecule agonists, cell-based qHTS assay with human liver microsomes (AID 1963577);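 further: p53 response element beta-lactamase reporter cells with liver microsomes plus NADPH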
Procedure, shortened: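 16 h, 37 C exposure of p53RE-bla cells to compounds with human liver microsomes and NADPH (0.5 mg/mL final each); detection via LiveBLAzer mixture, 2 h dark at room temperature.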

[20] = target: KiSS-1 receptor (Homo sapiens) (UniProt Q969F8); experiment: Human kisspeptin (KISS1R) small molecule agonists, calcium flux assay in KISS1R-HEK293 cells (AID 1920064; active means well fitted activation curve with a large enough effect in the repeat runs)
Sequence of KiSS-1 receptor (Homo sapiens) (Q969F8 whole entry, looked up): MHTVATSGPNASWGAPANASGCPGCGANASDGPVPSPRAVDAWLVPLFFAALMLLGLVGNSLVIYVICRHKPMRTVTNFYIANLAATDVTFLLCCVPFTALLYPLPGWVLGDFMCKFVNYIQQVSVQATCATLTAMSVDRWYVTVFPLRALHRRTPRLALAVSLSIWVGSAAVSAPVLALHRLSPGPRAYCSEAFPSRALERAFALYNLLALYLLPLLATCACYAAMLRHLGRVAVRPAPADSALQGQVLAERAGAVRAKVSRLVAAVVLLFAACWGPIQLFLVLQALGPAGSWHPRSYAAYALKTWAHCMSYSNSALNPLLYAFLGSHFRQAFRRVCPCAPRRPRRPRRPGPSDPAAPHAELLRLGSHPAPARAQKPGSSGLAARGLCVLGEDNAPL
Procedure, shortened: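 Kinetic calcium assay, 1 s sampling over 3 min at Ex/Em 480/540, in HEK293 cells engineered with human KISS1R; compounds delivered in DMSO after 1 h dye loading.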

For `CCC(C)(C)c1ccc(CC(C)CN2C[C@@H](C)O[C@@H](C)C2)cc1` (stereo partly specified), the Potency [1] was “inactive”, the Potency [2] was “inactive” and the Potency [3] was “inactive”. For the same compound, the Potency [4] was “inactive”, the Potency [5] was “inactive” and the Potency [6] was “inactive”. The Potency [7] was “inactive”, the Potency [8] was “inactive” and the Potency [9] was “inactive”. The Potency [10] was “inactive”, the Potency [11] was “inactive” and the Potency [12] was “inactive”. For the same compound, the Potency [13] was “inactive” and the Potency [14] was “inactive”.

In the case of `c1cc(N(CC2CO2)CC2CO2)ccc1OCC1CO1` (stereo unspecified), the Potency [1] is reported as 27.3 µM (active) and 24.3 µM (active), the Potency [2] is reported as “inactive” and the Potency [3] is reported as “inactive”. For the same compound, the Potency [15] was “inactive”, the Potency [5] was “inactive” and the Potency [6] was “inactive”. For the same compound, the Potency [8] was “inactive”, the Potency [9] was “inactive” and the Potency [16] was “inactive”. The Potency [10] was “inactive”, the Potency [13] was “inactive” and the Potency [14] was “inactive”. The Potency [17] was “inactive”.

For `CCCCCCCCCCCCCCOS(=O)(=O)O`, the Potency [1] was “inactive”, the Potency [2] was “inactive” and the Potency [3] was “inactive”. For the same compound, the Potency [4] was “inactive”, the Potency [15] was “inactive” and the Potency [5] was “inactive”. For the same compound, the Potency [7] was “inactive”, the Potency [9] was 43.6 µM (active) and the Potency [10] was “inactive”. For the same compound, the Potency [11] was “inactive”, the Potency [12] was “inactive” and the Potency [13] was “inactive”. For the same compound, the Potency [18] was “inactive”, the Potency [14] was “inactive” and the Potency [17] was “inactive”.

With `O=C(/C=C/c1ccc(O)c(O)c1)O[C@@H](C(=O)O)[C@@H](OC(=O)/C=C/c1ccc(O)c(O)c1)C(=O)O` the Potency [1] was “inactive”, the Potency [2] was “inactive” and the Potency [3] was “inactive”. The Potency [19] was “inactive”, the Potency [4] was “inactive” and the Potency [15] was “inactive”. For the same compound, the Potency [5] was “inactive”, the Potency [6] was “inactive” and the Potency [9] was “inactive”. For the same compound, the Potency [16] was “inactive”, the Potency [10] was “inactive” and the Potency [12] was “inactive”.

With `C=Cc1ccc(S(=O)(=O)O)cc1` the Potency [1] was “inactive”, the Potency [2] was “inactive” and the Potency [3] was “inactive”. For the same compound, the Potency [19] was “inactive”, the Potency [15] was “inactive” and the Potency [5] was “inactive”. For the same compound, the Potency [6] was “inactive”, the Potency [8] was “inactive” and the Potency [16] was “inactive”. For the same compound, the Potency [10] was “inactive”, the Potency [13] was “inactive” and the Potency [14] was “inactive”. The Potency [17] was “inactive”.

With `CC(Cc1cccc(C(F)(F)F)c1)NCCOC(=O)c1ccccc1` (stereo unspecified) the Potency [1] was “inactive”, the Potency [20] was “inactive” and the Potency [3] was “inactive”. The Potency [19] was “inactive”, the Potency [4] was “inactive” and the Potency [15] was “inactive”. The Potency [5] was “inactive”, the Potency [7] was “inactive” and the Potency [8] was 20.5 µM (active). The Potency [10] was “inactive”, the Potency [11] was “inactive” and the Potency [13] was 29.8 µM (active). For the same compound, the Potency [14] was “inactive” and the Potency [17] was “inactive”.
